Inconclusive results are not listed. Active and inactive are the calls of the source. Calls follow the shape of the dose curve; as a rule, active = well fitted curve in the direction sought with a large enough effect; inconclusive = small, poorly fitted or top-dose-only effect, or another doubt; inactive = no such curve, though single readings can be large; an effect the other way counts as inactive or inconclusive.
Key:
[1] = Quantitative High-Throughput drug screen in 47 multiple myeloma cell lines against the NCATS MIPE library collection: KMS12BM_JCRB cell viability assay (AID 1918971); also: nearly all actives have a fitted effect of over 35% in size; also: potency is read from the fitted curve at half-maximal effect
Summary of the method: (§1)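 qHTS of the MIPE 4.0 collection: 500 myeloma cells/well, 48 h drug exposure at 37C in 5% CO2, then CellTiter-Glo for 5 min at room temperature before luminescence reading.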

[2] = Quantitative High-Throughput drug screen in 47 multiple myeloma cell lines against the NCATS MIPE library collection: KMS12PE_JCRB cell viability assay (AID 1918972); also: nearly all actives have a fitted effect of over 30% in size; also: potency is read from the fitted curve at half-maximal effect
Summary of the method: as §1

[3] = Quantitative High-Throughput drug screen in 47 multiple myeloma cell lines against the NCATS MIPE library collection: KMS21BM_JCRB cell viability assay (AID 1918974); details: ATP luminescence, 48 h; viability: at 45.8 µM (top of the series); also: potency is read from the fitted curve at half-maximal effect
Summary of the method: (§2)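 Relative luminescence from CellTiter-Glo served as the viability signal, referenced to DMSO-treated (100%) and cell-free medium (0%) controls. Treatment lasted 48 hours at 37C with 500 cells per well.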

[4] = Quantitative High-Throughput drug screen in 47 multiple myeloma cell lines against the NCATS MIPE library collection: KMS26_JCRB cell viability assay (AID 1918975); also: nearly all actives have a fitted effect of over 45% in size; also: potency is read from the fitted curve at half-maximal effect
Summary of the method: as §1

[5] = Quantitative High-Throughput drug screen in 47 multiple myeloma cell lines against the NCATS MIPE library collection: MOLP8_DSMZ cell viability assay (AID 1918977); also: nearly all actives have a fitted effect of over 45% in size; also: potency is read from the fitted curve at half-maximal effect
Summary of the method: (§3)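 Viability after 48 h drug exposure was measured as ATP-dependent luminescence. Cells, 500 per well, sat at 37 °C under 5% CO2; DMSO wells set 100%, media-only wells 0%.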

[6] = Quantitative High-Throughput drug screen in 47 multiple myeloma cell lines against the NCATS MIPE library collection: NCIH929_DSMZ cell viability assay (AID 1918978); also: nearly all actives have a fitted effect of over 35% in size; also: potency is read from the fitted curve at half-maximal effect
Summary of the method: as §3

[7] = Quantitative High-Throughput drug screen in 47 multiple myeloma cell lines against the NCATS MIPE library collection: OCIMY1_PLB cell viability assay (AID 1918979); also: nearly all actives have a fitted effect of over 35% in size
Summary of the method: as §3

[8] = Quantitative High-Throughput drug screen in 47 multiple myeloma cell lines against the NCATS MIPE library collection: MM1R_ATCC cell viability assay (AID 1918981); also: nearly all actives have a fitted effect of over 35% in size; also: potency is read from the fitted curve at half-maximal effect
Summary of the method: as §3

[9] = Quantitative High-Throughput drug screen in 47 multiple myeloma cell lines against the NCATS MIPE library collection: KMS28PE_JCRB cell viability assay (AID 1918983); also: nearly all actives have a fitted effect of over 35% in size; also: potency is read from the fitted curve at half-maximal effect
Summary of the method: as §3

[10] = Quantitative High-Throughput drug screen in 47 multiple myeloma cell lines against the NCATS MIPE library collection: L363_DSMZ cell viability assay (AID 1918984); also: nearly all actives have a fitted effect of over 40% in size; also: potency is read from the fitted curve at half-maximal effect
Summary of the method: as §3

[11] = Quantitative High-Throughput drug screen in 47 multiple myeloma cell lines against the NCATS MIPE library collection: KMS34_JCRB cell viability assay (AID 1918985); also: nearly all actives have a fitted effect of over 40% in size; also: potency is read from the fitted curve at half-maximal effect
Summary of the method: as §3

[12] = Quantitative High-Throughput drug screen in 47 multiple myeloma cell lines against the NCATS MIPE library collection: OCIMY5_PLB cell viability assay (AID 1918988); also: nearly all actives have a fitted effect of over 65% in size; also: potency is read from the fitted curve at half-maximal effect
Summary of the method: as §3

[13] = Quantitative High-Throughput drug screen in 47 multiple myeloma cell lines against the NCATS MIPE library collection: MM1S_ATCC cell viability assay (AID 1918980); also: nearly all actives have a fitted effect of over 45% in size; also: potency is read from the fitted curve at half-maximal effect
Summary of the method: as §3

[14] = Quantitative High-Throughput drug screen in 47 multiple myeloma cell lines against the NCATS MIPE library collection: LP1_DSMZ cell viability assay (AID 1918982); also: nearly all actives have a fitted effect of over 35% in size; also: potency is read from the fitted curve at half-maximal effect
Summary of the method: as §3

[15] = Quantitative High-Throughput drug screen in 47 multiple myeloma cell lines against the NCATS MIPE library collection: Karpas25_ECACC cell viability assay (AID 1918968; also: nearly all actives have a fitted effect of over 35% in size; also: potency is read from the fitted curve at half-maximal effect)
Summary of the method: as §2

[16] = Quantitative High-Throughput drug screen in 47 multiple myeloma cell lines against the NCATS MIPE library collection: MMM1_PLB cell viability assay (AID 1918976); also: nearly all actives have a fitted effect of over 35% in size; also: potency is read from the fitted curve at half-maximal effect
Summary of the method: as §3

[17] = Quantitative High-Throughput drug screen in 47 multiple myeloma cell lines against the NCATS MIPE library collection: KMS27_JCRB cell viability assay (AID 1918970); also: nearly all actives have a fitted effect of over 30% in size; also: potency is read from the fitted curve at half-maximal effect
Summary of the method: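 Each line is seeded at 500 cells per well and treated with library compounds for 48 hours under 37 °C, 5% CO2. CellTiter-Glo is then added for 5 min at room temperature before median relative luminescence is recorded.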

[18] = Quantitative High-Throughput drug screen in 47 multiple myeloma cell lines against the NCATS MIPE library collection: OCIMY7_PLB cell viability assay (AID 1918987); also: potency is read from the fitted curve at half-maximal effect; nearly all actives have a fitted effect of over 65% in size
Summary of the method: as §3

[19] = Quantitative High-Throughput drug screen in 47 multiple myeloma cell lines against the NCATS MIPE library collection: KMS20_JCRB cell viability assay (AID 1918973); also: nearly all actives have a fitted effect of over 45% in size
Summary of the method: as §2

Measured: Potency

CCC(=O)O[C@]1(C(=O)CCl)[C@@H](C)C[C@H]2[C@@H]3CCC4=CC(=O)C=C[C@]4(C)[C@@]3(F)[C@@H](O)C[C@@]21C
inactive: [3] | [4] | [5] | [6] | [7] | [8] | [9] | [11]
active: [1] 14.8 µM | [2] 16.6 µM | [10] 0.0093 µM | [12] 1.32 µM

C[C@]12C=CC(=O)C=C1CC[C@@H]1[C@@H]2C(=O)C[C@@]2(C)[C@H]1CC[C@]2(O)C(=O)CO
inactive: [1] | [2] | [6] | [7] | [13] | [8] | [14] | [9] | [11] | [12]

NC(N)=NC(N)=NCCc1ccccc1
active: [15] 5.26 µM | [1] 10.5 µM | [3] 3.32 µM | [16] 5.26 µM | [13] 2.96 µM | [8] 16.6 µM | [9] 5.26 µM | [11] 1.66 µM | [12] 13.2 µM

CC(C)(C)NC(=O)[C@H]1CC[C@H]2[C@@H]3CC[C@H]4NC(=O)C=C[C@]4(C)[C@H]3CC[C@]12C
active: [15] 0.662 µM | [2] 20.9 µM | [6] 0.296 µM | [13] 0.264 µM | [8] 1.32 µM | [12] 0.59 µM
inactive: [16] | [7] | [9] | [11]

COC(=O)Nc1nc2ccc(S(=O)c3ccccc3)cc2[nH]1 (configuration not stated)
active: [15] 16.6 µM | [11] 23.5 µM | [12] 16.6 µM
inactive: [4] | [16]

C[C@@H]1C[C@H]2[C@@H]3CCC4=CC(=O)C=C[C@]4(C)[C@@]3(Cl)[C@@H](O)C[C@]2(C)[C@@]1(OC(=O)c1ccco1)C(=O)CCl
active: [17] 10.5 µM | [2] 4.69 µM | [16] 18.7 µM | [6] 3.32 µM | [8] 16.6 µM | [18] 9.35 µM | [12] 16.6 µM

CN(Cc1cc(Br)cc(Br)c1N)C1CCCCC1
active: [16] 33.2 µM
inactive: [17] | [2] | [5] | [6] | [13] | [9]

CC1(C)[C@H](C(=O)O)N2C(=O)C[C@H]2S1(=O)=O
inactive: [15] | [1] | [2] | [4] | [6] | [8] | [10]
active: [13] 26.4 µM | [14] 0.0012 µM

NC(=O)c1cccc(N)c1
inactive: [15] | [2] | [4] | [7] | [8] | [14] | [9] | [11] | [12]
active: [6] 16.6 µM

CCN1CCCC1CNC(=O)c1cc(S(N)(=O)=O)ccc1OC (configuration not stated)
active: [15] 2.09 µM
inactive: [2] | [16] | [6] | [7] | [8] | [14] | [9] | [11]

CC(C(=O)O)c1ccc2c(c1)CC(=O)c1ccccc1S2 (configuration not stated)
inactive: [1] | [5] | [6] | [7] | [14] | [9]
active: [15] 18.7 µM | [3] 0.264 µM | [13] 2.96 µM

CNS(=O)(=O)CCc1ccc2[nH]cc(C3CCN(C)CC3)c2c1
inactive: [5] | [9]
active: [15] 0.935 µM | [1] 2.64 µM | [4] 2.96 µM | [6] 0.332 µM | [13] 0.469 µM | [12] 1.18 µM

CCCCCCNC(=O)n1cc(F)c(=O)[nH]c1=O
active: [15] 7.43 µM | [1] 4.69 µM | [3] 0.332 µM | [5] 6.62 µM | [6] 11.8 µM | [13] 20.9 µM | [8] 4.18 µM | [11] 8.33 µM
inactive: [7] | [9]

O=C(O)c1cccnc1
inactive: [2] | [19] | [5] | [6] | [7] | [13] | [8] | [9] | [11]
active: [16] 1.48 µM

Cc1ccnc2c1NC(=O)c1cccnc1N2C1CC1
inactive: [1] | [2] | [5] | [7] | [8] | [9] | [12]
active: [17] 1.87 µM | [13] 4.69 µM

CC(C)OC(=O)OCOP(=O)(CO[C@H](C)Cn1cnc2c(N)ncnc21)OCOC(=O)OC(C)C
active: [15] 14.8 µM | [2] 29.6 µM | [13] 23.5 µM | [8] 11.8 µM | [12] 3.72 µM
inactive: [14]

CCC(C)(C)c1ccc(CC(C)CN2C[C@@H](C)O[C@@H](C)C2)cc1 (some centres not stated)
inactive: [2] | [6]

Nc1nc(N)c2nc(CNc3ccc(C(=O)NC(CCC(=O)O)C(=O)O)cc3)cnc2n1 (configuration not stated)
active: [13] 0.0132 µM
inactive: [15] | [5] | [6] | [7] | [9]

CC1=C(C(=O)O)N2C(=O)[C@@H](NC(=O)C(N)c3ccccc3)[C@H]2SC1 (some centres not stated)
inactive: [15] | [2] | [19] | [6] | [7] | [8] | [14] | [9]

CCCOc1ccc(C(=O)OCCN(CC)CC)cc1N
inactive: [17] | [2] | [5] | [6] | [7] | [8] | [14] | [9] | [11] | [12]

O=NN(CCCl)C(=O)NC1CCCCC1
inactive: [17] | [2] | [5] | [6] | [7] | [13] | [8] | [9] | [10] | [11]

CC(C)(Sc1cc(C(C)(C)C)c(O)c(C(C)(C)C)c1)Sc1cc(C(C)(C)C)c(O)c(C(C)(C)C)c1
inactive: [17] | [1] | [4] | [5] | [8] | [14] | [9] | [11] | [12]
active: [13] 4.18 µM

COc1cccc(N(C)C(=S)Oc2ccc3c(c2)CCCC3)n1
active: [13] 18.7 µM
inactive: [1] | [5] | [6] | [7] | [8] | [9] | [11]

COc1cc2c(Nc3ccc(Br)cc3F)ncnc2cc1OCC1CCN(C)CC1
active: [15] 8.33 µM | [6] 8.33 µM | [13] 23.5 µM | [8] 23.5 µM | [9] 16.6 µM | [12] 18.7 µM
inactive: [3]

CC[C@H](NC(C)C)[C@H](O)c1ccc(O)c2[nH]c(=O)ccc12
inactive: [17] | [2] | [4] | [6] | [7] | [14] | [9]
active: [1] 0.0235 µM | [13] 0.235 µM | [8] 0.59 µM | [12] 0.0833 µM

From PubChem BioAssay (NCATS)
